Among all 69,000 compounds or so, about 8,600 (12%) showed an effect of 50% or more. The list comes from a sample in which strong results are over-represented; it also holds similar structures and randomly drawn compounds.

In this assay the test system is Plasmodium berghei. In words: Screen against P. berghei liver stage (PbLuc), transformed with Luciferase, at 10uM. To be noted: tested at 10 uM. In kind it is functional, HepG2.
Turning to `CO[C@H]1CN(C(=O)c2ccc3c(c2)OCO3)[C@@H]2COC[C@H]12`, the INHIBITION came to 1.48%.

Turning to `CCS(=O)(=O)N1CCN(C(=O)C(C)C)CC2(CC(=O)N(C)C2)C1` (stereo not given), the INHIBITION was found to be 45.8%.

Consider `CCN1CCC(NC(=O)N(C)Cc2csc3ccccc23)CC1`, for which the INHIBITION was 27.6%.

Turning to `CC(=O)N1N=C(c2cccs2)OC1C(=O)Nc1ccc(C)cc1` (stereo not given), the INHIBITION was found to be -25.1%.

For `O=C(COC[C@]12COC[C@H]1CN(C1CCC1)C2)N1CCCC1`, the INHIBITION was 60.2%.

Take `O=C1CC2(CCN(c3nccc(-c4cc(C(=O)O)ccn4)n3)CC2)CN1`: the INHIBITION is given as 64.9%.

As to `CCc1noc(-c2cccc(C(=O)O)c2)n1`, the INHIBITION is -30%.

As to `CC1=Nc2c(c(O)nn2C(C)C)C(c2cn(C)nc2C)S1` (stereo not given), the INHIBITION was 33.3%.

In the case of `CCN(CC)C1CCN(C(=O)NCc2c(C)noc2C)CC1`, the INHIBITION came out at 50.1%.

Consider `CC(NC(=O)NCc1ccoc1)c1ccc2c(c1)CCC(=O)N2` (stereo not given), for which the INHIBITION was determined as 36.4%.

`CC1=N[C@@]2(CC[C@@H]3CN(Cc4cccc(Cl)c4)C[C@@H]32)C(=O)N1CC1CC1`: the INHIBITION was found to be 14.9%.

As to `CCc1nnc2ccc(N3CCN(S(=O)(=O)c4ccc(C)s4)CC3)nn12`, the INHIBITION is listed as 10.1%.

Take `O=C(NCCn1ccnc1)N1CCN(Cc2cccnc2)CC1`: the INHIBITION is -33.7%.

Consider `COCCN1C(=O)CC[C@@H]2[C@H]1CCN2C(=O)N(C)C`, for which the INHIBITION was -37.8%.

With `CN(C)S(=O)(=O)N1CCN(Cc2ccnc(N3CCCC3)n2)CC1`, the INHIBITION is reported as 7.52%.

Consider `CN(C)C(=O)c1cccc(CN2CCOC(Cn3cncn3)C2)c1` (stereo not given), for which the INHIBITION is on record as 41.5%.

Regarding `Cc1cnn(CC2CN(Cc3csc(C(C)C)n3)CCO2)c1` (stereo not given), the INHIBITION was 9.64%.

In the case of `CN1CCN(S(=O)(=O)c2ccc(C(=O)N3CC[C@@H](O)C3)cc2)CC1=O`, the INHIBITION was determined as 1.41%.

Consider `CCN(C)c1ncnc2c1CCN(Cc1ccsc1)CC2`, for which the INHIBITION is -14.1%.

On to `CCC(Cn1ccnc1)n1cnc2c(C)csc2c1=O` (stereo not given), for which the INHIBITION came to 14.9%.

On to `COc1ccccc1C(O)CNc1nccc(-c2ccc(C)nc2C)n1` (stereo not given), for which the INHIBITION stood at 0.868%.

With `CC(C)Nc1ncc(-c2ccncc2)c([C@@H]2CCCO2)n1`, the INHIBITION is recorded as 11.8%.

With `O=S1(=O)NC(C2CCCN(S(=O)(=O)N3CCCC3)C2)=Nc2ccccc21` (stereo not given), the INHIBITION was determined as 4.535%.

On to `CN(Cc1nc(-c2ccoc2)no1)C1CCCN(c2cccnn2)C1` (stereo not given), for which the INHIBITION is 7.12%.

Regarding `O=C(Nc1cccnc1)[C@H]1C[C@H]2CN(Cc3ccc(F)cc3)C[C@@H]1O2`, the INHIBITION is reported as 63.7%.

`O=C(c1coc(COc2cccc(F)c2)n1)N1CC[C@H](O)[C@@H](O)C1`: the INHIBITION is given as 6.8%.

Take `CCn1c(CN2CCN(CCO)CC2)nc2c(F)cccc21`: the INHIBITION is recorded as 24.95%.

On to `O=C(Cc1cccs1)N1Cc2nc(COCC3CC3)oc2C1`, for which the INHIBITION is 18.6%.

In the case of `O=S(=O)(NCC1(c2cccs2)CCOCC1)c1cccnc1`, the INHIBITION is reported as -115%.

On to `Cc1ccc(CN2C[C@@H]3CCCO[C@@H]3[C@H](NS(C)(=O)=O)C2)o1`, for which the INHIBITION worked out at 46.6%.

As for `CNC(=O)c1ccc(C2CN(Cc3ccc(F)cc3)CCO2)nc1` (stereo not given), the INHIBITION was 2.55%.

As for `CN(CC(C)(C)C)c1ccc(C(=O)NCCCc2ccccn2)cn1`, the INHIBITION is listed as -20.6%.

Regarding `COc1cc(C)cc(C(C(=O)O)N(C)CCN2CCCC2)c1OC` (stereo not given), the INHIBITION is recorded as 28%.

For `Cc1ccc(CN(C)C(=O)CN2CCCCC2Cn2cncn2)o1` (stereo not given), the INHIBITION is 40.5%.

In the case of `CCN1CC2(CC1=O)CN(C(C)=O)CCN(C(=O)NC(C)C)C2` (stereo not given), the INHIBITION is listed as -17.2%.

As to `COc1ccc(C(=O)Nc2ccc3c(c2)C(=O)NC3)cc1Br`, the INHIBITION was -64.3%.

Regarding `C1CC(CN2CCO[C@H]3[C@H](OCC4CC4)CC[C@@H]32)CCO1`, the INHIBITION turned out to be 40.9%.

For the compound `CCN1CC2(CC1=O)CN(C(=O)C(C)C)CCN(S(=O)(=O)CC)C2` (stereo not given), the INHIBITION is 52.3%.

Regarding `COCCN(CC1CC1)c1nc(CCN)nc2ccccc12`, the INHIBITION is 16.2%.

For `NC(=O)CN1CCCC(Cc2ccc(N)nn2)C1` (stereo not given), the INHIBITION amounted to 8.72%.

`Cc1ccc(=O)n(CC2(O)CCN(Cc3cnc(N(C)C)nc3)CC2)n1`: the INHIBITION is 14.7%.

Consider `Cc1ccc(N2CCCC(c3[nH]ncc3Cc3ccccc3)C2)nn1` (stereo not given), for which the INHIBITION was determined as 47.2%.

On to `CCN(CC)CCNCc1cc(O)c2cc(C)ccc2n1`, for which the INHIBITION is 16.3%.

Regarding `CC1CN(CC(=O)NC(=O)NCc2cccs2)CCN1CC(F)(F)F` (stereo not given), the INHIBITION is 3.03%.

Consider `CC1COCCN1Cc1nc(Cc2ccccc2)no1` (stereo not given), for which the INHIBITION came out at 54.4%.

With `Cc1c[nH]c(CN2CCCCC2CCn2cccn2)c(C)c1=O` (stereo not given), the INHIBITION is on record as 51.8%.

In the case of `CCCC(=O)N1CCC(c2cc3cccnc3c(O)n2)CC1`, the INHIBITION is listed as 1.62%.

Regarding `CCOCC1CN(Cc2cccs2)Cc2nn(C)cc21` (stereo not given), the INHIBITION is on record as -2.72%.

For `CCN(Cc1ccoc1)C(=O)NC1CCN(CC=C(C)C)CC1`, the INHIBITION worked out at 57.2%.

For `Cc1ccc(CNC(c2ccc(F)cc2)c2nccn2C)o1` (stereo not given), the INHIBITION was 52.6%.

Take `COc1ccc(CN(Cc2cn(C)nc2C)CC2CCCO2)c(OC)c1` (stereo not given): the INHIBITION stood at 21.9%.

In the case of `Cc1nc(CN(C)Cc2cnc(N3CCOCC3)s2)no1`, the INHIBITION came out at 32.1%.

Regarding `Cc1nn(CCO)c(C)c1-c1cc(C(C)(C)C)nc(N)c1C#N`, the INHIBITION is listed as -0.71%.

With `Cc1cnn(CC2CN(CC(=O)Nc3cc(C)no3)CCO2)c1` (stereo not given), the INHIBITION amounted to -103.725%.

Regarding `CCc1c(C)nc(-n2nc(C3CC3)cc2NC(C)=O)[nH]c1=O`, the INHIBITION worked out at 93.7%.

With `CC(C)C(C)NC(=O)Nc1ccc(CS(C)(=O)=O)cc1` (stereo not given), the INHIBITION stood at 3.16%.

Turning to `COCc1noc(Cn2c(=O)[nH]c3ccccc32)n1`, the INHIBITION stood at 74%.

Consider `COCCNC(=O)Cn1c(-c2cccc(Cl)c2)nc(C)c(CCO)c1=O`, for which the INHIBITION turned out to be 18.2%.

As for `CC(C)N1CCC(c2nc3ccc(-c4ccnn4C)cn3n2)CC1`, the INHIBITION was 8.52%.

In the case of `Cc1nc(N2CCCC2)nc2c1CCN(Cc1ccoc1)CC2`, the INHIBITION is 8.03%.

As for `CCC(C)(C)C(=O)N1CCN(C2=NCC(C)S2)CC1` (stereo not given), the INHIBITION was -87.7%.

Consider `CC(C)CCn1ccc(NC(=O)N2CCCC2CN2CCOCC2)n1` (stereo not given), for which the INHIBITION is listed as -0.551%.

For `CC(C)(C)c1nc(CNC2CCN(S(C)(=O)=O)CC2)cs1`, the INHIBITION is recorded as 20.6%.

In the case of `COc1ccc(C(=O)N2CCCCC2c2ccccn2)c(OC)n1` (stereo not given), the INHIBITION was determined as 53.2%.

For the compound `CN(CCc1ccncc1)CC1CCCN1c1cccnn1` (stereo not given), the INHIBITION stood at -69.3%.

Regarding `O=C(NC1CCN(CC2CC2)C1)N1CCC(OC2CCCCC2)CC1` (stereo not given), the INHIBITION came to 74%.

`CN(Cc1cn2c(n1)CN(Cc1ccsc1)CC2)Cc1ccco1`: the INHIBITION is on record as 31.1%.

Regarding `CCCC(=O)NCCc1nc(N(C)C)ncc1-c1ccncc1`, the INHIBITION is listed as 1.2%.

As for `CC(C)c1n[nH]c(C2CN(CCCS(C)(=O)=O)CCO2)n1` (stereo not given), the INHIBITION is given as 0.914%.

As for `COc1cc(C)ccc1S(=O)(=O)N[C@H]1CN(C(C)=O)C[C@@H]1C1CC1`, the INHIBITION is recorded as 55.2%.

The values are drawn from ChEMBL document CHEMBL4513216, “Probing the Open Global Health Chemical Diversity Library for Multistage-Active Starting Points for Next-Generation Antimalarials” (ACS Infect Dis, 2020).
